# Measured values taken from PubChem BioAssay.
# Values joined by “and” are separate entries in the source; they are usually repeats but may differ in a detail not shown here. Equal values may be shown once. The source holds several records for some structures; these can differ, active in one and inactive in another. Active and inactive are the calls of the source.
# Experiments:
# [1] = system: PRMT1 (protein arginine N-methyltransferase 1); experiment: small molecules binding arginine methyltransferase PRMT1 – biochemical, small-molecule microarray, 635 nm fluorescence, primary screen (AID 1088); details: higher = more signal;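 note: binding of Prmt1 protein to compounds spotted on small-molecule microarray slides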
# [2] = growth effects on S. cerevisiae YJM789 – YJM789 clinical isolate, OD600, 24 h, basal, primary screen (AID 1089); details: higher = more signal, called active from +8 up or from −8 down;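 note: growth of clinical yeast isolate S. cerevisiae YJM 789 seeded 1000 cells per well; test concentration not given here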
# [3] = S. pombe growth modifiers, basal conditions – strain 972, OD600, 24 h, no modulator, primary screen (AID 1090);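 note: basal condition with compound alone and no growth modifier present; test concentration not given here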; details: S. pombe 972 growth, higher = more signal, called active from +8 up or from −8 down
# [4] = budding yeast growth modifiers under rapamycin – strain BY4716, OD600, 96 h, primary screen (AID 1091); note: test concentration not given here; details: S. cerevisiae BY4716 + rapamycin, higher = more signal, called active from +8 up or from −8 down
# [5] = target: Torsin-1A-interacting protein 2 (Homo sapiens) (UniProt Q8NFQ8); experiment: small molecules binding lysate-expressed LULL1 – cell lysate, human LULL1 lysate, 635/667 nm fluorescence, primary screen (AID 1092); details: small-molecule microarray, hLULL1 lysate binding, 635 nm fluorescence; higher = more signal;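 note: probe is lysate of COS7 cells overexpressing human LULL1; score merges per-feature 667 nm fluorescence with signal-to-noise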
# [6] = optical density change of DRC41 E. coli – strain DRC41, OD650, 24 h, E. coli filamentation project, primary screen (AID 1093);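 note: MC1000 strain lacking acrAB efflux and sulA so SOS filamentation is blocked; test concentration not given here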; details: E. coli DRC41 growth, higher = more signal, called active from +8 up or from −8 down
# [7] = probe aLefty2 binding to arrayed compounds – biochemical, biotinylated probe, 635/667 nm fluorescence, primary screen (AID 1094); details: small-molecule microarray, higher = more signal;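 note: score merges spot fluorescence near 667 nm with spot signal-to-noise ratio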
# [8] = system: Noggin (protein binding on small-molecule microarray); experiment: small molecules binding Noggin protein – biochemical, 635/667 nm fluorescence, primary screen (AID 1095); details: 635 nm fluorescence, higher = more signal;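 note: score merges 667 nm feature fluorescence with signal to noise over triplicate slides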
# [9] = target: Neurogenic locus notch homolog protein 3 (Homo sapiens) (UniProt Q9UM47); experiment: small molecules binding NOTCH3 protein – biochemical, 635/667 nm fluorescence, primary screen (AID 1096); details: small-molecule microarray, 635 nm fluorescence, higher = more signal
# [10] = probe aEGFR binding to arrayed compounds – biochemical, biotinylated probe, 635/667 nm fluorescence, primary screen (AID 1097); details: small-molecule microarray, higher = more signal;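 note: probe is a biotinylated anti-EGFR antibody binding compounds printed on slides; score combines fluorescence near 667 nm and signal to noise of each spot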
# [11] = system: Plasmodium falciparum Sir2 (PF13_0152, Sir2A); experiment: Plasmodium falciparum Sir2A binding compounds – biochemical, small-molecule microarray, 635 nm fluorescence, primary screen (AID 1098); details: fluorescence 635 nm, higher = more signal;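 note: score merges spot fluorescence intensity with its signal-to-noise ratio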
# [12] = probe aDKK1 binding to arrayed compounds – biochemical, biotinylated probe, 635/667 nm fluorescence, primary screen (AID 1099); details: small-molecule microarray, higher = more signal;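 note: score merges 667nm spot fluorescence with signal to noise across triplicate slides; reference of the scale not given here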
# [13] = probe aCHRDL2 binding to arrayed compounds – biochemical, biotinylated probe, 635/667 nm fluorescence, primary screen (AID 1100); details: small-molecule microarray, higher = more signal
# [14] = change in splice reporter luminescence, either direction, cell-based, HEK293, spliceosome inhibition project, primary screen (AID 1101); details: HEK293 splicing luciferase reporter, 24 h, higher = more signal, called active from +8 up or from −8 down;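 note: HEK293 cells carrying a splicing-competent luciferase reporter gene; test concentration not given here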
# [15] = target: Fibroblast growth factor 10 (Homo sapiens) (UniProt O15520); experiment: compounds binding fibroblast growth factor 10 – biochemical, small-molecule microarray, 635 nm fluorescence, primary screen (AID 1102); details: FGF10 binding, fluorescence 635 nm, higher = more signal
# [16] = system: glycogen synthase kinase-3 (GSK3A per assay name; protocol says GSK3B); experiment: compounds binding glycogen synthase kinase-3 – biochemical, small-molecule microarray, 635 nm fluorescence, GSK3A, primary screen (AID 1103); details: fluorescence 635 nm, higher = more signal; note: the record names both GSK3A and GSK3B
# [17] = target: Epidermal growth factor receptor (Homo sapiens) (UniProt P00533); experiment: compounds binding epidermal growth factor receptor – biochemical, small-molecule microarray, 635 nm fluorescence, primary screen (AID 1104); details: EGFR binding, higher = more signal;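 note: score merges 667 nm emission intensity with spot signal to noise over triplicate slides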
# [18] = target: Follistatin-related protein 3 (Homo sapiens) (UniProt O95633); experiment: compounds binding follistatin-related protein 3 – biochemical, small-molecule microarray, 635 nm fluorescence, primary screen (AID 1105); details: FSTL3 binding, higher = more signal;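 note: score merges emission near 667 nm and signal to noise per printed spot across three slides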
# [19] = target: Dickkopf-related protein 1 (Homo sapiens) (UniProt O94907); experiment: small molecules binding DKK1 protein – biochemical, small-molecule microarray, 635 nm fluorescence scan, primary screen (AID 1106); details: higher = more signal;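 note: score merges emission near 667 nm with signal to noise over three replicate slides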
# [20] = system: Inhibin beta A chain (activin A); experiment: small molecules binding activin A – biochemical, small-molecule microarray, 635 nm fluorescence scan, primary screen (AID 1107); details: INHBA, higher = more signal;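 note: mouse activin A protein probed at 4.33 µg/mL on printed slides; score merges bound-protein fluorescence near 667 nm with spot signal-to-noise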
# Sequence of Epidermal growth factor receptor (Homo sapiens) (P00533 whole entry, looked up): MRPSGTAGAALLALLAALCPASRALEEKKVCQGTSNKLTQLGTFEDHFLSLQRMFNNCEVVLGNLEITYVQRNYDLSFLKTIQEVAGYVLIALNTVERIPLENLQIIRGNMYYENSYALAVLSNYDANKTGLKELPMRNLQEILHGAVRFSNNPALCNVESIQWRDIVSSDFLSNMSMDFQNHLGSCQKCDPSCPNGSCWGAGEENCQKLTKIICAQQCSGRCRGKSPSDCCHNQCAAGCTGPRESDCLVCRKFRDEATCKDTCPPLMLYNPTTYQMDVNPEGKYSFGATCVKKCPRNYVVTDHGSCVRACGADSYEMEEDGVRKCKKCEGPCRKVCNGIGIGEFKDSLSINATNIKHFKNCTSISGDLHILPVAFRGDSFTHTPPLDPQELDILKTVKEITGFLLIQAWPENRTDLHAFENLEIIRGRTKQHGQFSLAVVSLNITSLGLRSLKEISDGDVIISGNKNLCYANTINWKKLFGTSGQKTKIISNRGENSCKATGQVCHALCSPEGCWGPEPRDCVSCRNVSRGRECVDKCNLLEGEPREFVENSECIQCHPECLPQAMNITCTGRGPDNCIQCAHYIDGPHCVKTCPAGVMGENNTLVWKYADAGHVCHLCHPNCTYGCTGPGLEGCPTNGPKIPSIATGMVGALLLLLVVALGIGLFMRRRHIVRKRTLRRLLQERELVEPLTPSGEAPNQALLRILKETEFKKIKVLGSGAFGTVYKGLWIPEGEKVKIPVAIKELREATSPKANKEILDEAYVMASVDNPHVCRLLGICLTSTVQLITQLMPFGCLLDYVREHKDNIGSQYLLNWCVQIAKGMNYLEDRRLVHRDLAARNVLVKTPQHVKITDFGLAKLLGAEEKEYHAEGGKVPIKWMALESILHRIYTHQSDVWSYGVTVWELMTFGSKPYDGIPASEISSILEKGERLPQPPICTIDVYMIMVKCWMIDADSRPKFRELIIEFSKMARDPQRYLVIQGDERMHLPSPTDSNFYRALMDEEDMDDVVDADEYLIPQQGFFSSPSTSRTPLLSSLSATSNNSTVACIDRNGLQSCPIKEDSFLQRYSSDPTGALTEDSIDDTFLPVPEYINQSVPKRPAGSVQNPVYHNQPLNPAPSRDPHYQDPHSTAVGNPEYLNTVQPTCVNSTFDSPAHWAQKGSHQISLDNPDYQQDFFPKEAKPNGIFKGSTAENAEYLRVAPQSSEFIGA
# Sequence of Torsin-1A-interacting protein 2 (Homo sapiens) (Q8NFQ8 whole entry, looked up): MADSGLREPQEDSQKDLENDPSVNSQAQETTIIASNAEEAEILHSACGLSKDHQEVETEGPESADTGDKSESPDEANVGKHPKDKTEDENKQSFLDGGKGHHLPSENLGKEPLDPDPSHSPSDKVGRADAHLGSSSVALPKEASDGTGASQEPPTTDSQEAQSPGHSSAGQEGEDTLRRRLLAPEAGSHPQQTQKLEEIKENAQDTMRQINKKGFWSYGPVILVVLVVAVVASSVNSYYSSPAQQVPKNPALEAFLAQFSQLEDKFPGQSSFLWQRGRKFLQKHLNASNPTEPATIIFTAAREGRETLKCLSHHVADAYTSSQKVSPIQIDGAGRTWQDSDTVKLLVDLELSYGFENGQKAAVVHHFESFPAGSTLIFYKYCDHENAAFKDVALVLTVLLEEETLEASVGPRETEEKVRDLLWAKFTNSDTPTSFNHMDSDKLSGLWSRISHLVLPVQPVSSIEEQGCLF
# Sequence of Fibroblast growth factor 10 (Homo sapiens) (O15520 whole entry, looked up): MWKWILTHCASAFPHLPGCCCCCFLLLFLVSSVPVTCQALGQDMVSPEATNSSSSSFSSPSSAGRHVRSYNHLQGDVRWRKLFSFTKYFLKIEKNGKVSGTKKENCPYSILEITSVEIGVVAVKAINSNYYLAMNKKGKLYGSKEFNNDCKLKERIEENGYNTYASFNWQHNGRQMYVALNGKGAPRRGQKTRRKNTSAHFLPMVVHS
# Sequence of Follistatin-related protein 3 (Homo sapiens) (O95633 whole entry, looked up): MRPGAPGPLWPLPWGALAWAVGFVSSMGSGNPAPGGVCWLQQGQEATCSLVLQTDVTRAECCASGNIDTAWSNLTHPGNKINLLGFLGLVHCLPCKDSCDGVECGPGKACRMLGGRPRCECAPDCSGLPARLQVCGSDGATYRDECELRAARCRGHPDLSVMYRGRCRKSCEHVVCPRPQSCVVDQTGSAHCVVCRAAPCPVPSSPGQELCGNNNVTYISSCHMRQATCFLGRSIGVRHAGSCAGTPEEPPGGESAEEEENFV
# Sequence of Neurogenic locus notch homolog protein 3 (Homo sapiens) (Q9UM47 whole entry, looked up): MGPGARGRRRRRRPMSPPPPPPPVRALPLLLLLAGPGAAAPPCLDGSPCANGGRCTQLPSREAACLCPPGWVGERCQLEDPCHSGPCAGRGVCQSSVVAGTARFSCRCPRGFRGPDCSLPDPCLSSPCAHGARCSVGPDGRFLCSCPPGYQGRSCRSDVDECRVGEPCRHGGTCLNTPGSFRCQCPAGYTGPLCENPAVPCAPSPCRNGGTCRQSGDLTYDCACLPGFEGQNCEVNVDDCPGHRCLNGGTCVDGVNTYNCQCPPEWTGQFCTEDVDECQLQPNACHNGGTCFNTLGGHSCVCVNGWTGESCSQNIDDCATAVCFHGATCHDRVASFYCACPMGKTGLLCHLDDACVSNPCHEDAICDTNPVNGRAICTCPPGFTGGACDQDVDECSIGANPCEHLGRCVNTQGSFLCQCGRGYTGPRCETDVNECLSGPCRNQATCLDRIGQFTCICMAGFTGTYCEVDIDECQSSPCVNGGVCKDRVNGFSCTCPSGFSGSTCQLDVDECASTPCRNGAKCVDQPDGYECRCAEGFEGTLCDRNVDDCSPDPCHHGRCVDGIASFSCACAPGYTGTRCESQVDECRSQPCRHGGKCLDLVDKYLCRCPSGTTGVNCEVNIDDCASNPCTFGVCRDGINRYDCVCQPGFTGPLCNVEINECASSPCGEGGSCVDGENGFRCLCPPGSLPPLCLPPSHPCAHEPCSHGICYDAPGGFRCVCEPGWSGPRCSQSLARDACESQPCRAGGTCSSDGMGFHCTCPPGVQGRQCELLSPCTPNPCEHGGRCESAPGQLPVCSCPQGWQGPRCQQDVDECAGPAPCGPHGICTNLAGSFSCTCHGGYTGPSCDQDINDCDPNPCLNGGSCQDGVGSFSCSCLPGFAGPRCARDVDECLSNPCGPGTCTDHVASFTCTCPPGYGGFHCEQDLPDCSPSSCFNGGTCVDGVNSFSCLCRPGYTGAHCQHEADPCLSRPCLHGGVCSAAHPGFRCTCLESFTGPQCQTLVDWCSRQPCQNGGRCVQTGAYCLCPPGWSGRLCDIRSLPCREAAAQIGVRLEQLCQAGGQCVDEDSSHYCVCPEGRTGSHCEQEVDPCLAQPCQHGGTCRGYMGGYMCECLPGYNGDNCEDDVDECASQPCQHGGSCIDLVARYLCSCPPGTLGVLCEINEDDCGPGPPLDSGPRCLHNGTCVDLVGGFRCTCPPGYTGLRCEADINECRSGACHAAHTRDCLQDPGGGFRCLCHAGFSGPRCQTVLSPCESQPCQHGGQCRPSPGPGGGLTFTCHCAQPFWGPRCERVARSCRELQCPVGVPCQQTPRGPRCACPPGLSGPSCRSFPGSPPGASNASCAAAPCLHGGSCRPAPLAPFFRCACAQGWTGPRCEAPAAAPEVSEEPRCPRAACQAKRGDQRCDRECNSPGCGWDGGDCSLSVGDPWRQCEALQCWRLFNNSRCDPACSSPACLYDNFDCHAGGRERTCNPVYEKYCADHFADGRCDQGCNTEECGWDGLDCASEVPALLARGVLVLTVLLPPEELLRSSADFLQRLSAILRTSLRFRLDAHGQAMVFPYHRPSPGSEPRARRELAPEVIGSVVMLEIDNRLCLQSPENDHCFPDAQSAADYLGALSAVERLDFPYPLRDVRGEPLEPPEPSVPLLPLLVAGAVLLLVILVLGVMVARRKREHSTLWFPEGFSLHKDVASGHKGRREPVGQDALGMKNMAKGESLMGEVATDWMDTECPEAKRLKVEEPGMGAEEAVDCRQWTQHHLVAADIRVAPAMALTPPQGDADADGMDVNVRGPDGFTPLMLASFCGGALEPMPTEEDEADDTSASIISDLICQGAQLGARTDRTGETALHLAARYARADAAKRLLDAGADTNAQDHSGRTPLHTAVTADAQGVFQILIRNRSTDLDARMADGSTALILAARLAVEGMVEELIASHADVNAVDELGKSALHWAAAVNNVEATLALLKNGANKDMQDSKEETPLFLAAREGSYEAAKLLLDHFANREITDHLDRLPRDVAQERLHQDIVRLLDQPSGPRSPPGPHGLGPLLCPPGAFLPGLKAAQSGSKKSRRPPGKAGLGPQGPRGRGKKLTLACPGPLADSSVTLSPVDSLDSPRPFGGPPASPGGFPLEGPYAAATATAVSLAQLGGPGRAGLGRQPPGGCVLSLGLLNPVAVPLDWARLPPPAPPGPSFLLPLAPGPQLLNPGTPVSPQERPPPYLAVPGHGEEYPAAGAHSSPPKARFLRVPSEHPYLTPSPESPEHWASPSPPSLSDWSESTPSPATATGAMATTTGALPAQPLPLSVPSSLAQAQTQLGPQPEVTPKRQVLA
# Sequence of Dickkopf-related protein 1 (Homo sapiens) (O94907 whole entry, looked up): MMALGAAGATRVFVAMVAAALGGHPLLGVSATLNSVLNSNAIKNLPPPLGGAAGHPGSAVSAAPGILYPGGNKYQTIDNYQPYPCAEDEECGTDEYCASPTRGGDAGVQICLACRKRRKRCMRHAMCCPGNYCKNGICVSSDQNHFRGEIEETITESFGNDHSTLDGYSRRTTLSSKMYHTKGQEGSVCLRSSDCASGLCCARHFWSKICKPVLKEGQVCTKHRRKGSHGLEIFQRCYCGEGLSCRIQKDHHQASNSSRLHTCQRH
SMILES,composite z-score [1],z-score [2],z-score [3],z-score [4],composite z-score [5],z-score [6],composite z-score [7],composite z-score [8],composite z-score [9],composite z-score [10],composite z-score [11],composite z-score [12],composite z-score [13],z-score [14],composite z-score [15],composite z-score [16],composite z-score [17],composite z-score [18],composite z-score [19],composite z-score [20]
C=CCN(CCCC)C(=O)C1N(C(C)(C)CO)C(=O)C2C(C(=O)O)C3C=CC21O3 (stereo not given),-0.278 and -1.01,-0.412 (inactive) and 0.0394 (inactive),0.0945 (inactive) and 0.0925 (inactive),-0.626 (inactive) and -0.302 (inactive),-0.523 and -0.805,-0.21 (inactive) and -0.367 (inactive),-0.223 and -0.124,-2.07 and -1.17,-0.732 and -0.74,-0.23 and -0.336,0.645 and 0.0697,-0.188 and -0.123,0.717 and 0.644,0.395 (inactive) and 0.383 (inactive),-1.84 and -0.834,-2.07 and -1.67,-1.97 and -1.42,-2 and -2.8,-2.4 and -1.9,-3.85 and -3
C[C@@H](c1ccccc1)N1C(=O)[C@H]2[C@H]3[C@H](O)[C@H](O)CC(=O)[C@@H]3CC[C@H]2C1=O,0.745,-2.24 (inactive),-0.971 (inactive),-0.727 (inactive),0.775,-0.46 (inactive),-0.0978,0.798,0.82,0.596,0.11,-0.152,-0.706,-1.26 (inactive),0.685,0.59,0.43,0.599,0.943,-0.838
C=CCN(CCCC)C(=O)C1N(c2ccc(CCO)cc2)C(=O)C2C(C(=O)O)C3C=CC21O3 (stereo not given),0.0734 and -0.79,-0.844 (inactive) and -0.115 (inactive),-0.261 (inactive) and -0.527 (inactive),-0.0659 (inactive) and 0.252 (inactive),-1.07 and 0.53,1.13 (inactive) and 2.05 (inactive),0.113 and 0.0553,-2.44 and -3.58,-1.38 and -1.27,-0.226 and -0.317,-1.39 and 1.08,-0.112 and -0.229,0.354 and 1.07,-0.378 (inactive) and 0.182 (inactive),-1.48 and -1.93,-1.54 and -1.22,-1.51 and -2.06,-1.76 and -2.15,-2.31 and -3.32,-1.59 and -3.61
CCC[C@@H]1C[C@@]1(CCC)[C@@H](NC(=O)c1ccc(-c2ccccc2)cc1)c1cccc(Cl)c1,-0.13 and -0.434,-0.173 (inactive) and 0.948 (inactive),-12.7 (active) and 1.75 (inactive),-0.86 (inactive) and 1.18 (inactive),0.678 and 3.32,-1.33 (inactive) and -0.003 (inactive),1.07 and 0.266,0.191 and -0.508,-0.585 and 0.419,0.78 and -0.0975,1.21 and 0.366,1.34 and 0.898,1.09 and 1.13,-3.74 (inactive) and -1.69 (inactive),-0.592 and 0.143,-0.826 and -0.349,-0.346 and 0.0087,-0.46 and -0.339,-0.0916 and -0.455,1.53 and 0.896
CCN1C(=O)[C@H]2[C@H]3[C@H](O)[C@H](O)CC(=NOC)[C@@H]3CC[C@H]2C1=O,-1.1,-0.285 (inactive),-1.9 (inactive),-0.495 (inactive),-0.27,0.525 (inactive),-0.0192,0.178,-0.065,-0.0581,0.767,-0.0904,-0.0826,0.302 (inactive),-0.0502,-0.595,0.1,-0.0407,0.179,0.39
C=CC[C@@H](O)c1ccc(OCCO)cc1,0.347 and -0.516,-2.53 (inactive) and -2.22 (inactive),-10.4 (active) and -1.63 (inactive),-0.121 (inactive) and -0.238 (inactive),-0.821 and -0.479,0.638 (inactive) and 0.664 (inactive),0.0698 and 0.066,0.29 and -0.934,-1.03 and -0.668,-0.272 and -0.305,0.153 and 0.572,-0.458 and -0.292,0.644 and 0.889,-1.87 (inactive) and -2.09 (inactive),-0.906 and -0.929,0.512 and -0.567,-0.798 and -1.61,0.132 and -0.565,-0.751 and -1.58,-0.911 and -1.46
